# GDH-TPI counter: GDH-TPI coupling enzyme inhibitors, primary screen, artefact control for M. tuberculosis FBA inhibitor project, biochemical, absorbance, full deck; GDH-TPI coupled enzyme counterscreen, NADH absorbance; 1.2% of 360,000 active; inhibition, % at 4.8 µM; AID 588335, 2011; in the data active = inhibition above about 30%;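 also: 0% = DMSO wells and 100% = wells lacking the enzyme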
# RecA intein inh: Mtb RecA intein splicing inhibitors, primary screen, biochemical, fluorescence, HTS. AID 2221, 2009. Protein RecA (Mycobacterium tuberculosis (strain ATCC 25618 / H37Rv)), P9WHJ3. 0.75% of 290,000 active. cell-free RecA intein splicing. inhibition, % (concentration not given with the values); in the data active = inhibition above about 30%;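 also: 0% = vehicle wells and 100% = reference inhibitor control wells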
# Target sequence (P9WHJ3 whole entry, looked up): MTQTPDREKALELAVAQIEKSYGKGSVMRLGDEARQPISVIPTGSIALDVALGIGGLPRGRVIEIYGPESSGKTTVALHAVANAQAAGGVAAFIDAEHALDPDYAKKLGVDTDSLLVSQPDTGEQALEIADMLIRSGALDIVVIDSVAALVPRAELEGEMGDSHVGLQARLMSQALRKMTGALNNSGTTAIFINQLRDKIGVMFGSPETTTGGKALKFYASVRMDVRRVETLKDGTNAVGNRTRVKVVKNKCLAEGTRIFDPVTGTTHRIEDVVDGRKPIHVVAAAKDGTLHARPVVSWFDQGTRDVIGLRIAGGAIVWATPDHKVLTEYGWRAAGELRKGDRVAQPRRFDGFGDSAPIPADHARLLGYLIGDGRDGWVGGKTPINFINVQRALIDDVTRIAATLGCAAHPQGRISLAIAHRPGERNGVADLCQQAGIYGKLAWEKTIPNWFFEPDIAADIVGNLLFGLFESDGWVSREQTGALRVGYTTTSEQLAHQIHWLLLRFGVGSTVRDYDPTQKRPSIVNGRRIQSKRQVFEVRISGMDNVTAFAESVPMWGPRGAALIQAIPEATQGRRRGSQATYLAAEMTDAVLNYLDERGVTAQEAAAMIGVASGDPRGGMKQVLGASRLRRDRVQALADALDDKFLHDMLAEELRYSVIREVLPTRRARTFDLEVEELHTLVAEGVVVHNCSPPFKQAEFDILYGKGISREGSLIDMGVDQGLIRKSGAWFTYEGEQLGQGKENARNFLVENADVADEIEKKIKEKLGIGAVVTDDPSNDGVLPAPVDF
# Rv3671c inh: Rv3671c serine protease inhibitors, primary screen, biochemical, fluorescence polarization, M. tuberculosis H37Rv; inhibition, % at 5.96 µM; 0.048% of 320,000 active; in the data active = inhibition above about 38%;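 also: extracellular domain of Rv3671c used as enzyme; 0% = enzyme with DMSO and 100% = no enzyme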
# BH1578 lux ind: inducers of Vibrio cholerae quorum light production without autoinducers, primary screen, BH1578 luxS cqsA deficient, single point. V. cholerae BH1578 lux reporter, luminescence, 6 h. activation, % at 18.7 µM. 0.16% of 350,000 active; in the data active = activation mostly above about 9.7%, no sharp cut-off
# FBA Mtb inh: Mtb FBA enzyme inhibitors, primary screen, biochemical, fluorescence, strain H37Rv | purified M. tuberculosis FBA, fluorescence read-out | inhibition, % at 1 µM | 2.3% of 360,000 active | AID 588726, 2011; in the data active = inhibition above about 27%;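 also: 0% = vehicle and 100% = reference inhibitor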
# Mtb UGM inh: M. tuberculosis UGM enzyme inhibitors, primary screen, biochemical, fluorescence polarization, single point. 0.06% of 320,000 active. purified UGM, fluorescence polarization probe displacement. inhibition, % at 10 µM. AID 504406, 2011. UDP-galactopyranose mutase (Mycobacterium tuberculosis (strain ATCC 25618 / H37Rv)), …; in the data active = inhibition above about 10%, passing the limit was not always enough
# * = called active by the depositor; i = inactive; nt = no result given; + = active, no number. The list is not random: actives were taken first. Their share in the collection is about 4.1%.
SMILES,GDH-TPI counter,RecA intein inh,Rv3671c inh,BH1578 lux ind,FBA Mtb inh,Mtb UGM inh
CCN=C1Cn2c(nc3scc(-c4ccccc4)c3c2=O)CN1CC,0,nt,-9,17*,6,-2
COC(=O)N/N=C\C=C\c1ccc2c(c1)OCO2,44*,-2,-6,-1,3,1
CC(C)CC(=O)Nc1ccc2oc(-c3cccnc3)nc2c1,-2,-5,1,7,129*,-3
CC(C)(O)C#Cc1ccccc1C(=O)NC(CC(N)=O)C(=O)O (centres undefined),32*,-4,3,0,2,1
CC(=O)OCC(=O)[C@@]12OC(C)(C)O[C@@H]1CC1C3C[C@H](F)C4=CC(=O)C=CC4(C)[C@@]3(F)C(O)CC12C (some centres undefined),10,4,4,i,0,3
Cc1ccc(C2=N/C(=C\N(C)C)C(=O)O2)cc1,45*,0,3,-4,0,2
COc1ccccc1/C=C/C=N/n1c(-c2ccncc2)n[nH]c1=S,32*,-2,3,0,-3,0
CC(O)c1nc2ccccc2n1CCCc1ccccc1 (centres undefined),2,4,-6,9,0,0
Cc1ccc(/C=N/Nc2nc(Cl)c(Cl)cc2Cl)s1,31*,0,4,i,1,0
CN(C)c1ccc(C=NNC(=O)c2cccnc2)cc1,52*,nt,nt,i,1,nt
COc1ccccc1NC(=O)Nc1nnc([C@@H]2C[C@H](O)[C@@H](CO)O2)s1,8,nt,nt,i,1,nt
Cc1c2cnn(CC(=O)NCCN3CCOCC3)c(=O)c2c(C)n1Cc1ccc(F)cc1,4,3,-1,1,-2,-2
CCOCCCn1c(=N)c(C(=O)NCCN2CCOCC2)cc2c(=O)n3cccc(C)c3nc21,-1,nt,3,-2,185*,0
Cc1nnc(SCC(=O)N2CCN(c3cccc(Cl)c3)CC2)n1C1CC1,-4,nt,-1,-1,0,3
COc1ccc(CC2(CO)CCN(S(=O)(=O)c3sccc3C)CC2)cc1,8,7,9,0,8,-5
O=C(CCCN1C(=O)/C(=C\c2ccccc2)SC1=S)Nc1ccc(O)cc1C(=O)O,25,41*,-7,0,0,4
Cc1cccc(OCC(=O)Nc2nnc(-c3ccco3)s2)c1,12,-2,-6,0,6,1
COCCNC(=O)C1(C)CCCN(C(=O)c2cccc(C#N)c2)C1 (centres undefined),0,nt,nt,0,-5,nt
O=C(/C=C/c1ccc2c(c1)OCO2)N1CCN(c2ccccc2F)CC1,18,3,-2,0,3,-1
Cc1nc(Nc2ccccc2)sc1-c1ccccc1,10,0,6,1,0,-2
O=c1ccc2ccc(O)cc2o1,15,nt,nt,0,+,nt
O=S1(=O)C[C@@H](N2CC[C@@H](O)C2)[C@H](COCc2ccccc2)N1,nt,nt,nt,nt,4,nt
Cc1cc2oc(=O)cc(CN3CCN(Cc4ccccc4)CC3)c2cc1Cl,6,1,0,-7,-2,-2
Cc1cc(O)cc(O)c1C(=O)Cc1ccccc1,7,2,-8,0,0,2
CCOC(=O)C(=O)N(C)c1c(CC)nc2c(OCc3ccccc3)cccn12,3,nt,nt,i,-2,nt
O=C(CCNc1n[nH]c(=O)[nH]c1=O)N/N=C/c1ccccc1Br,-4,1,1,i,2,1
COc1cc2c3c(c1OC)-c1cc4c(cc1CC3(C#N)N(C(=O)c1ccccc1)CC2)OCO4 (centres undefined),11,nt,nt,i,4,nt
CCOC(=O)c1sc2ncnc(N3CCN(c4ccc(OC)cc4)CC3)c2c1C,6,1,0,-1,1,1
